Screening results: PubChem, National Center for Advancing Translational Sciences (NCATS)
KDM5B inh: Primary screen for KDM5B Histone Demethylases FDH-coupled qHTS | actives 2.6% (n = 220,000) | Potency, µM (doses to about 57.7 µM), most hits filed as inhibitors | KDM5B demethylase, FDH-coupled NADH fluorescence (FDH is formaldehyde dehydrogenase); active = well fitted inhibition curve with a large enough effect; note: 0% is about no effect; nearly all actives have a fitted effect of over 70% in size
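KDM5BΔAP (200 nM final) in 50 mM HEPES pH 7.5, 0.01% Tween-20 was preincubated 10 min at RT with compound over a concentration range. Substrate mix (H3K4me3 12.5 µM, α-KG 25 µM, Fe²⁺, ascorbate, NAD⁺, FDH) was added, and NADH fluorescence change over 30 min gave dose-response curves.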
An asterisk follows results filed as active; i = inactive. This excerpt belongs to a sample that is enriched for hits. Potency is the fitted concentration of half-maximal effect.

SMILES	KDM5B inh
CN(C)c1cc(=O)c2ccnc(-c3cccc(CO)c3)c2o1	i
O=C1c2ccccc2S(=O)(=O)N1Cc1nc(-c2ccc(F)cc2)cs1	i
OCCC1CN(Cc2cnn(-c3ccccc3)c2)CCN1Cc1cccs1 (stereo not given)	i
COc1ccc(N2C(=O)CN(Cc3ccccc3OC)[C@H]3CS(=O)(=O)C[C@H]32)cc1	i
COc1ccc(S(=O)(=O)c2c(C)c(C)n(C(C)C)c2NC(=O)C2CC2)cc1	i
Cc1ccc(SCCNC(=S)Nc2ccc(F)cc2)cc1	i
CN(C)c1ccc(-c2nnc([C@H]3CCN(Cc4ccccn4)C3)o2)cc1	35µM*
Cc1ccc(-c2cc(C(=O)NCc3cnn(C)c3)c3cc(Br)ccc3n2)cc1	i
CC(C)n1nc(C(=O)NCc2cc3ccccc3[nH]2)c2ccccc2c1=O	i
COc1ccc([C@H]2C[C@@H](O)[C@@H](O)[C@@H]2NC(=O)COc2ccccc2)cc1	i
CCn1ccnc1CN(C)C(=O)c1cc(COc2ccc3c(c2)OCO3)[nH]n1	i
Fc1ccc(-c2cnc([C@@H]3COCCN3Cc3ccccc3F)[nH]2)c(F)c1	i
CC(C)CN(CC(C)C)C(=O)COC(=O)c1cc(=O)[nH]c2ccccc12	i
CC(=O)c1ccc(OCC(=O)Nc2ccc3oc(C)nc3c2)cc1	i
CCOC(=O)/C(C#N)=C\c1cc(Cl)c(OC)c(OC)c1	i
O=C(Nc1c(NC2CCCC2)c2ccccc2oc1=O)c1cccs1	i
O=C1CC2(CCN(CC3CCCCC3)CC2)Oc2ccccc2N1c1ccccc1	i
COC(=O)Cn1c(=O)c2c(nc(-n3nc(C)c(C)c3C)n2C)n(C)c1=O	i
CC(C)n1cc(-c2cc(C(=O)N(C)Cc3cccnc3)c3cc(F)ccc3n2)cn1	25µM*
Cc1ccccc1C(=O)N1CCC2(CC1)CN(c1ncccn1)CC2CO (stereo not given)	32µM*
O=C(NCc1ccccc1)C1COC2(CCN(C(=O)c3cccs3)CC2)N1C(=O)c1ccccc1 (stereo not given)	i
O=C(c1ccc(F)c(Cl)c1)N1CCN(C(=O)c2nnn3c2COC(c2ccccc2)C3)CC1 (stereo not given)	i
CCC(C)C(=O)NCc1ccc(COC)cc1 (stereo not given)	i
COCC(=O)N1CCc2nc(-c3ccccc3)nc(-c3ccc(OC)cc3)c2C1	22µM*
Cc1ccc2c(C(=O)NCc3ccccc3Cl)cc(NC(=O)C(C)C)cc2n1	14µM*
SMILES	KDM5B inh
CN(C)C(=O)c1cc2c(s1)CCC(C(=O)N1CCN(c3ccccc3)CC1)C2 (stereo not given)	i
C=C(C)CN(CC)C(=O)CCc1cccs1	i
NC(=O)C1CN(C(=O)c2nn(-c3ccccc3)c(=O)c3ccccc23)c2ccccc2O1 (stereo not given)	i
O=C(c1nc(-c2ccc(Cl)cc2)c2ccccn12)N1CCCC1	i
NC(=O)[C@H](CC1CCCCC1)NC(=O)[C@@H]1CN(S(=O)(=O)c2ccccc2)CCN1S(=O)(=O)c1ccccc1	i
O=C(COc1ccc(F)cc1)NCC1Cn2cccc2CN1Cc1ccccc1 (stereo not given)	25µM*
O=C(NCc1nnc2cc(-c3nc(C4CC4)no3)ccn12)c1ccccc1F	8.9µM*
COc1ccc2[nH]c3c(c2c1)CCNC31CCN(C(=O)c2ccco2)CC1	i
O=C(Nc1nnc(C(F)(F)F)s1)C1CCN(C(=O)c2ccccc2Cl)CC1	i
COc1cccc(CCC(=O)NCc2nnc3cc(-c4nc(C5CC5)no4)ccn23)c1	28µM*
N#C/C(=C/c1cccs1)c1ccc(C(F)(F)F)cn1	i
CN(C)c1cccc(Nc2cc3c(cn2)CN(Cc2ccccc2)CCN3)c1	i
CC(C)c1nc(CNC(=O)c2ccc(OC3CCN(C(=O)C4CC4)CC3)cc2)cs1	i
Cn1c(N2CCN(C(=O)C[C@H]3NC(=O)c4ccccc4NC3=O)CC2)nc2ccccc21	i
O=C(NCC(O)COc1cccc(F)c1)c1ccoc1 (stereo not given)	i
O=C(O)c1cc(-c2ccco2)nc2cc(Br)ccc12	i
CCOc1ccc(CC(=O)N2CCC(Cc3nc(-c4ccc(OC)cc4)no3)CC2)cc1	i
COc1cccc(OS(=O)(=O)c2ccc3c(c2)CCCC3)c1	i
O=C(Nc1ccc(O)c(-c2nc3ccccc3o2)c1)c1ccccc1F	i
CCCN(CCC)C(=O)c1cc2cc(Br)ccc2oc1=O	i
CN(C)c1ccc(NC(=O)CCn2ccn3nc4c(c3c2=O)CCCC4)cc1	i
CCC1=C(C(=O)OC)C(c2ccccc2C)N2C(CC(=O)NCC3CC3)=CSC2=N1 (stereo not given)	32µM*
CCOC(=O)c1ccc(Oc2c(C(F)(F)F)oc3cc(OC(=O)c4ccccc4)ccc3c2=O)cc1	i
Cc1oc(-c2ccccc2)nc1CC(=O)N1CCNC(=O)C1	i
Cc1nn2c(c1-c1ccccc1[S+](C)(=O)[O-])N(Cc1ccccc1)CCC2	i
SMILES	KDM5B inh
CCn1cnnc1CCNC(=O)c1cc(-c2ccc(C)cc2)nc2ccccc12	28µM*
O=C1COCC2(CN1Cc1cccc(OC(F)(F)F)c1)CN(c1ccccc1F)C2	i
CCOC(=O)CN1CCN(c2nc3c(c(=O)[nH]c(=O)n3C)n2Cc2ccccc2F)CC1	i
COc1cc2c(cc1OC)C(C[C@H]1CN(C(=O)CCc3ccccc3)CC[C@H]1CC(=O)O)=NCC2	i
O=C(CSc1nc2cc([N+](=O)[O-])ccc2o1)NCc1ccc(F)cc1	i
Cc1ccccc1NC(=O)N1CCC(N2CCCC(C(=O)N3CCCC3)C2)CC1 (stereo not given)	22µM*
CCC(CO)(CO)NC(=O)c1nc(-c2ccc3cc[nH]c3c2)no1	i
CCOc1ccc(CC(=O)NC2CCN(c3cc(-c4ccc(OC)cc4)[nH]n3)CC2)cc1	i
CC1=C(C(=O)Nc2ccccc2C(=O)NCCc2ccco2)SCCO1	i
NC(=O)Cn1ccc2cc(OCC3CCN(C(=O)Oc4ccccc4Cl)CC3)cnc21	28µM*
Cc1cccc(-c2noc([C@@H]3Cc4nc[nH]c4CN3C(=O)c3ccc(-c4ccccc4)cc3)n2)c1	i
COCCN1CCCCCC(O)c2cc(C(=O)NCCc3ccccc3)ccc21 (stereo not given)	i
COC(=O)N1CCCN(c2nc3ncccc3o2)CC1	25µM*
COc1ccc(CN2CCC[C@H]2c2nc(-c3ccc(-n4ccnc4)nc3)no2)c(OC)c1OC	i
CCCS(=O)(=O)C(C)C(=O)O (stereo not given)	i
CCCOCCCNC(=O)c1c(C)noc1-c1cccc(F)c1	i
O=C(NC1CC(c2nnc(CO)n2C2CC2)C1)C1(c2ccccc2)CCCC1 (stereo not given)	i
COC(=O)c1cc(COC(=O)C2COc3ccccc3O2)oc1C (stereo not given)	i
COc1ccc(N2CC(c3noc(-c4cc(C)cc(C)c4)n3)CC2=O)cc1OC (stereo not given)	i
NC(=O)C1CCN(Cc2nnc3cc(-c4nc(-c5ccccc5)no4)ccn23)CC1	6.3µM*
[O-][n+]1cn(Cc2ccccc2)c2ccccc21	i
COc1cc(-c2nc(-c3c(C)noc3C)cc3cc(CN(C)C)oc23)ccn1	35µM*
COc1cccc(CNC(=O)Cn2cccc2-c2nc(-c3ccc(OC)c(F)c3)no2)c1	i
CCn1c(CCC(=O)Nc2ccccc2Cl)nnc1SCc1nc2ccccc2c(=O)[nH]1	i
CC(=O)Nc1ccc(SCC(O)COc2ccccc2C(C)(C)C)cc1 (stereo not given)	i
COC(=O)C(C)N1C(=O)S/C(=C/c2ccc(OC)cc2)C1=O (stereo not given)	i
CCOC(=O)c1cnc2c(Cl)cccc2c1Nc1cccc(C)c1	i
